Growth data for 40 compounds are collected here from PubChem BioAssay (NCI).

Each structure is given as a SMILES string. Compounds without any hit were thinned out: in the full panel of roughly 83,000, 20% have a hit.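 Values shown are percent growth following 48 h exposure of cells in 96-well plates to a single concentration of compound; below 10 was considered active.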 A number with no mark means an inactive call. The source made the active and inactive calls.

The test system of this test is KM12 colon. Kind of test: NCI-60 one-dose screen, 48 h (100 = growth as untreated, 0 = no growth, -100 = all killed). The conditions noted are these: 10 µM unless noted. The method, then:
Growth inhibition of the KM12 human tumor cell line is measured as a screen for anti-cancer activity. Cells are grown in 96 well plates and exposed to the test compound for 48 hours. Compounds are tested at a single concentration, which is 10^-5 M for most compounds. The reported endpoint is percent growth (GI% or GIPRCNT), where numbers from 0 - 100% represent growth inhibition, and numbers from -100% - 0 represent cell death. For example, a value of 40 represents 60% growth inhibition. A value of 0 means no net growth occurred over the course of the experiment. A value of -40 indicates 40% of cells at the beginning of the experiment died by the end of the experiment. A value of -100 means all cells are dead at the end of the experiment.
NCI-60 Human Tumor Cell Lines Screen was performed using the standard one-dose NCI protocol, which is described in more detail at https://dtp.cancer.gov/discovery_development/nci-60/default.htm.
Compounds with GIPRCNT values below 10 were considered active. Activity score was based on GIPRCNT using the following formula: […]
Score is 0 for GIPRCNT values of 100 or above, 50 for GIPRCNT values of 0, and 100 for GIPRCNT values of -100.
Consider `COc1ccc(-c2nc(SC)nc(N3CCOCC3)c2C#N)cc1`, for which the growth was 99.9%.

Take `Clc1nc(Cl)c2ncn(CC3(Cn4cnc5c(Cl)nc(Cl)nc54)COC3)c2n1`: the growth was -73.4% (active). The same measure for `COc1ccc(C(=O)/C=C/c2c(OC)cc(OC)cc2OC)c(OC)c1`: 15.6%; for `COc1ccc(C2CC(c3cccc(Nc4ccncc4)c3)=NN2c2ccc(Cl)cc2)cc1` (stereo not given): -72.1% (active); for `C#CC(=O)Nc1cccc2c1cc(C)n2-c1nc2c(c(NCc3ccccc3)n1)CCCC2`: -27.6% (active).

On to `C=C1C(=O)O[C@H]2[C@H]1CC/C(COC(=O)/C=C/c1c[nH]c3ccccc13)=C\CC[C@@]1(C)O[C@@H]21`, for which the growth is -51.6% (active).

Regarding `COc1cc(/C=C/C(=O)c2c(C)oc3nc[nH]c(=O)c23)ccc1O`, the growth is 103%. The same measure for `COc1ccc(-c2nc(N=Nc3c(O)[nH]c4ccccc34)nc(N3CCOCC3)c2C#N)cc1`: 73.4%; for `COc1cc(C2NC(c3cc(OC)c(OC)c(OC)c3)C(C#N)(C#N)C2(C#N)C#N)cc(OC)c1OC` (stereo not given): 99.5%; for `c1ccc2c(-c3c4ccsc4cc4[nH]c5ccccc5c34)c[nH]c2c1`: 14.9%.

For `COc1ccc(NC(=O)c2sc3nc(C)c(C(=O)CCc4cccc(OC)c4)cc3c2N)cc1`, the growth was 56.1%.

As for `COc1cc(NCC(C)(O)CN(CC(C)C)CC(C)C)c2nc(C)ccc2c1` (stereo not given), the growth was 63.2%. The same measure for `Fc1ccccc1CSc1ncnc2nc[nH]c12`: 112%; for `O=C(O)c1cn(C2CC2)c2cc(N3CCN(C(=O)C[n+]4cccc5ccccc54)CC3)c(F)cc2c1=O`: 92.3%; for `Cc1nn(-c2ccccc2)c(N2CCOCC2)c1/C=N/N=c1\sc2ccccc2n1C`: 81.4%. `CC(=O)OCCCCCNc1ccccc1`: the growth is 94.6%.

As to `O=C(Nc1ccc2ncnc(Nc3ccc(Oc4cccc(F)c4)c(Cl)c3)c2c1)c1ccc(CNCCO)cc1`, the growth is 12.9%.

For the compound `O=C(CN1CCOCC1)Nc1ccc2ncnc(Nc3ccc(OCc4cccc(F)c4)c(Cl)c3)c2c1`, the growth is 83.2%. The same measure for `COc1ccc(/C=C/C(=O)c2ccc(Nc3ncnc4ccccc34)cc2)cc1OC`: 16.3%. The same measure for `COc1ccc(C(=O)c2cc3c(N)c(C(=O)Nc4ccc(Cl)cc4)sc3nc2C)cc1`: 70.2%; for `CNC(=O)Nc1ccc(-c2nc(N3CCOCC3)nc3c2cnn3C2CCOCC2)cc1`: 12.8%.

`COc1ccc2nc(N=Nc3c(O)ccc4ccccc34)sc2c1`: the growth was 32.3%. Take `O=C(N/N=C/c1ccncc1)c1ccccc1Nc1cccc(C(F)(F)F)c1`: the growth is 77.8%. The same measure for `O=S(=O)(NCCCNc1nccc(-c2c(-c3ccc(F)c(O)c3)nc3sccn23)n1)c1ccc(F)cc1`: 10.4%.

`CCOC(=O)c1c(SC)nn(-c2cc(=O)[nH]c3ccc(Br)cc23)c1N`: the growth was 99%. The figure for `Clc1ccc2c(c1)c(-c1ccccc1)nc1nncn12` is 103%; for `CCCCCCCCCCCC(=O)C(CCCCCCCCCC)C(=O)Nc1ccccc1` (stereo not given) it is 106%. As to `C=C(C)[C@H]1CC/C(C)=C/CC[C@]2(C)O[C@H]2CC/C(COC(=O)[C@@H](OC(C)=O)[C@H](NC(=O)c2ccccc2)c2ccccc2)=C\[C@@H]1O`, the growth is 99.6%.

In the case of `CSc1nc(O)c(-c2ccccc2)c(=O)[nH]1`, the growth is 103%. For the compound `COc1cc2c(cc1[N+](=O)[O-])-c1ccc([N+](=O)[O-])cc1/C2=N\O`, the growth is 95.1%. The same measure for `O=S(=O)(NCCNc1nccc(-c2c(-c3cccc(F)c3)nc3occn23)n1)c1cccc2ccccc12`: 49.6%; for `COc1ccc(/C=N/C2=C(C#N)C(c3ccccc3[N+](=O)[O-])c3ccc4ccccc4c3O2)cc1` (stereo not given): 95.9%.

`C(=C\c1n(Cc2ccc3ccccc3c2)c(-c2ccccc2)c(-c2ccccc2)[n+]1Cc1ccc2ccccc2c1)/c1ccccc1`: the growth is -83.5% (active).

In the case of `O=C(O)C(/C=C/c1ccco1)=N\Nc1nc(-c2ccc(Cl)cc2)cs1`, the growth was 62.2%.

Regarding `CC(=O)OCC(=O)[C@@]1(O)CC[C@H]2[C@@H]3CC(=C(Br)Br)C4=CC(=O)CC[C@]4(C)[C@H]3C(=O)C[C@@]21C`, the growth was 93.6%. The figure for `Cc1ccc(-c2csc(/N=C3\C(=O)Nc4ccccc43)n2)cc1` is 15.2%; for `O=C(Nc1cccc(Cl)c1)Oc1c(Br)c(Br)c(Br)c(Br)c1Br` it is 106%; for `CC(C)(C)OC(=O)N1CCN(c2ccc(N)cc2)C(=O)C1` it is 108%. For `CC(=O)c1cccc(NS(=O)(=O)c2cccc(C(=O)Nc3ccc(Br)cc3)c2)c1`, the growth is 56% [25 µM]. The figure for `C#CC(=O)Nc1cccc(Nc2nc3c(c(NCc4ccccc4)n2)CCCC3)c1` is -53.4% (active).
